# According to PubChem BioAssay (Tox21):
# “And” between values parts separate entries of the source, which are not always exact repeats. Equal entries are not always repeated. Results filed as inconclusive are left out. A call without a number means that no potency is given here. A structure can be active in one record and inactive in another. The source made the active and inactive calls. Unless noted, calls come from the whole dose curve; as a rule, active = well fitted curve in the direction sought with a large enough effect in the repeat runs; inconclusive = weak or mixed curves; inactive = no such curve, though single readings can be large; an effect the other way counts as inactive or inconclusive.
# Columns and labels:
# [1] = qHTS assay to identify small molecule antagonists of the glucocorticoid receptor (GR) signaling pathway - cell viability counter screen (AID 720693); note: nearly all actives have a fitted effect of over 55% in size; note: potency is the fitted concentration of half-maximal effect
# [2] = qHTS assay for identifying genotoxic compounds that show differential cytotoxicity against isogenic chicken DT40 cell lines with known DNA damage response pathways - wild type cell line (AID 743012); note: nearly all actives have a fitted effect of over 60% in size; note: potency is the fitted concentration of half-maximal effect
# Method in brief: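 Quantitative HTS on parental DT40 cells: 40 h compound treatment at 37 C/5% CO2, with viability then determined by CellTiter-Glo luminescence. Values serve as the DNA repair-proficient reference for differential cytotoxicity.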
# [3] = qHTS assay for identifying genotoxic compounds that show differential cytotoxicity against isogenic chicken DT40 cell lines with known DNA damage response pathways - Rev3 mutant cell line (AID 743014); note: nearly all actives have a fitted effect of over 55% in size; note: potency is the fitted concentration of half-maximal effect
# [4] = qHTS assay for identifying genotoxic compounds that show differential cytotoxicity against isogenic chicken DT40 cell lines with known DNA damage response pathways - Rad54/Ku70 mutant cell line (AID 743015); note: nearly all actives have a fitted effect of over 60% in size; note: potency is the fitted concentration of half-maximal effect
# [5] = qHTS assay to identify small molecule antagonists of the androgen receptor (AR) signaling pathway - cell viability counter screen (AID 743033; note: nearly all actives have a fitted effect of over 45% in size; note: potency is the fitted concentration of half-maximal effect)
# [6] = qHTS assay to identify small molecule antagonists of the androgen receptor (AR) signaling pathway using the MDA cell line - cell viability counter screen (AID 743041; note: nearly all actives have a fitted effect of over 45% in size; note: potency is the fitted concentration of half-maximal effect)
# Method in brief: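 MDA-kb2 AR-luc cells (MMTV-luciferase, AR/GR responsive) treated with compounds plus R1881 agonist for 16 h at 37C. CellTiter-Fluor added at 15.5 h; fluorescence read after 30 min in the same wells.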
# [7] = biological target: Androgen receptor (Homo sapiens) (UniProt P10275); assay: qHTS assay to identify small molecule antagonists of the androgen receptor (AR) signaling pathway (AID 743035; active = well fitted inhibition curve with a large enough effect in the signal ratio in the repeat runs, not every such curve was filed as active; the % refers to the signal ratio; note: potency is the fitted concentration of half-maximal effect)
# Androgen receptor (Homo sapiens), sequence (P10275 whole entry, looked up): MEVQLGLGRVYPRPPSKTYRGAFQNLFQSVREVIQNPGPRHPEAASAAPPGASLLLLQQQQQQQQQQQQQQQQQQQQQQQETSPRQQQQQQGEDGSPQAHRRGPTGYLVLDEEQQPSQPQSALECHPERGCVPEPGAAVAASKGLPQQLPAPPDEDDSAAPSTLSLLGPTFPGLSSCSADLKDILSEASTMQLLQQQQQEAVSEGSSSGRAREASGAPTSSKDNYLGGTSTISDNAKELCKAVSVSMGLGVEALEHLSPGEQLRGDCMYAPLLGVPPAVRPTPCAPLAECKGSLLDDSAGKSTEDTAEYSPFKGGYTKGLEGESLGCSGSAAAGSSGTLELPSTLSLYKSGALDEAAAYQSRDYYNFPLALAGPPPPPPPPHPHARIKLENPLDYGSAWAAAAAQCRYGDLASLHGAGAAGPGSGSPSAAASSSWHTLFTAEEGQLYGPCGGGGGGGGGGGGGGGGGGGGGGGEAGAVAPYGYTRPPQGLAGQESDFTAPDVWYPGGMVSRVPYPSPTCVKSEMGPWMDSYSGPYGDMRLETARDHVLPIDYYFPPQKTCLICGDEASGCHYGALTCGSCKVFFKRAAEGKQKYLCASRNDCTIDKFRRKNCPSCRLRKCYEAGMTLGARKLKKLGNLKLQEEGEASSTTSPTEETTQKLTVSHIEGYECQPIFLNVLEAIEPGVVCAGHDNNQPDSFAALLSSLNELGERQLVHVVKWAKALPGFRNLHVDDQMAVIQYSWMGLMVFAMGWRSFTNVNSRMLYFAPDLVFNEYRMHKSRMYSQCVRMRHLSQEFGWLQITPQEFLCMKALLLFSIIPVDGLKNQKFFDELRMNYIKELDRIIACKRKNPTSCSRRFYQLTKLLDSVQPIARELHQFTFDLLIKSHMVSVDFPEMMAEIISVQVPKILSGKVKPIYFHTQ
# Method in brief: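 Cell line: GeneBLAzer AR-UAS-bla GripTite (HEK293). Stimulus: R1881 added after compound. Exposure: 16 h, 37C, 5% CO2. Readout: LiveBLAzer B/G FRET fluorescence after 2 h at room temperature.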
# [8] = biological target: Androgen receptor (Homo sapiens) (UniProt P10275); assay: qHTS assay to identify small molecule agonists of the androgen receptor (AR) signaling pathway (AID 743036; active = well fitted activation curve with a large enough effect in the signal ratio in the repeat runs, with a control signal flat, not every such curve was filed as active; the % refers to the signal ratio)
# Method in brief: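 Following a 4 h settling period, AR-UAS-bla HEK293 cells were dosed with compounds for 16 h at 37C. A 2 h room-temperature incubation with LiveBLAzer B/G FRET substrate preceded the fluorescence measurement.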
# [9] = biological target: Androgen receptor (Homo sapiens) (UniProt P10275); assay: qHTS assay to identify small molecule agonists of the androgen receptor (AR) signaling pathway using the MDA cell line (AID 743040; note: nearly all actives have a fitted effect of over 20% in size; note: potency is the fitted concentration of half-maximal effect)
# Method in brief: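 MDA-kb2 breast carcinoma cells carrying MMTV-luciferase (responsive to AR and GR), plated 5 h then treated 16 h with compounds at 37C, 0% CO2. Read-out was ONE-Glo luminescence after 30 min at room temperature.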
# [10] = biological target: Androgen receptor (Homo sapiens) (UniProt P10275); assay: qHTS assay to identify small molecule antagonists of the androgen receptor (AR) signaling pathway using the MDA cell line (AID 743042; note: nearly all actives have a fitted effect of over 55% in size; note: potency is the fitted concentration of half-maximal effect)
# Method in brief: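 MDA-kb2 breast carcinoma cells carrying MMTV-luciferase (AR/GR responsive) were co-treated with compounds and the agonist R1881 for 16 h at 37C. Inhibition read as ONE-Glo luminescence; CellTiter-Fluor fluorescence measured in parallel for cytotoxicity.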
Structure (SMILES),Potency [1],Potency [2],Potency [3],Potency [4],Potency [5],Potency [6],Potency [7],outcome [8],Potency [9],Potency [10]
NC[C@H](O)c1ccc(O)c(O)c1,inactive,23.7 µM (active) and 21.7 µM (active),21.1 µM (active) and 17.2 µM (active),24.3 µM (active),inactive,inactive,,,,
CCC(Cc1c(I)cc(I)c(N)c1I)C(=O)O (stereo not drawn),inactive,inactive,inactive,inactive,inactive,inactive,,,,
ClC/C=C/CCl,inactive,inactive,inactive,inactive,inactive,inactive,,,,
C=CCOC(=O)C(=C)C,inactive,inactive,inactive,inactive,inactive,inactive,,,,
c1ccc2c(c1)[nH]c1ccccc12,inactive,inactive,inactive,inactive,inactive,inactive,inactive,inactive,inactive,inactive
CCCCCCCCCCCCO,inactive,inactive,inactive,inactive,inactive,inactive,,,,
IC(I)I,inactive,inactive,inactive,inactive,inactive,inactive,,,,
C=CCNCC=C,inactive,inactive,inactive,inactive,inactive,inactive,,,,
Cc1cccc(Nc2ccccc2C(=O)O)c1C,inactive,inactive,inactive,inactive and 61.1 µM (active),inactive,inactive,,,,
C=CN1CCCC1=O,inactive,inactive,inactive,inactive,inactive,inactive,,,,
Nc1ccc(O)c(N)c1,inactive,24.3 µM (active),inactive and 27.3 µM (active),27.3 µM (active),inactive,,,,,
C=CCCCCCCCCCC,inactive,inactive,inactive,inactive,inactive,inactive,,,,
c1ccc2c(c1)ccc1ncccc12,inactive,inactive,inactive,inactive,inactive,inactive,inactive,inactive,inactive,
COc1ccc(C(=O)c2ccccc2O)c(O)c1,inactive,inactive,inactive,inactive,inactive,inactive,,,,
Nc1ccc(N)c(Cl)c1,inactive,68.5 µM (active) and inactive,61 µM (active) and inactive,inactive,,,,,,
CCCN1C=CN(C)C1,inactive,inactive,inactive,inactive,inactive,inactive,,,,
CC1(C)OC(=O)NC1=O,inactive,inactive,inactive,inactive,inactive,inactive,,,,
COc1cc([C@H]2Oc3cc([C@H]4Oc5cc(O)cc(O)c5C(=O)[C@@H]4O)ccc3O[C@@H]2CO)ccc1O,inactive,inactive,inactive,29.8 µM (active) and 48.4 µM (active),inactive,inactive,,,,
Cc1ccc(S(=O)(=O)O)cc1C,inactive,inactive,inactive,inactive,inactive,inactive,,,,
O=Cc1ccccc1C=O,23.9 µM (active) and 4.36 µM (active),7.5 µM (active) and 2.73 µM (active),8.41 µM (active) and 2.17 µM (active),11.9 µM (active) and 2.43 µM (active),inactive,24.3 µM (active),,,inactive,8.63 µM (active)
O=C(O)CCCC(=O)O,inactive,inactive,inactive,inactive,inactive,inactive,,,,
CC(=O)Nc1ccc2c(c1)Cc1cc(NC(C)=O)ccc1-2,inactive,inactive,inactive,inactive,inactive,inactive,,,,
CC(=O)[C@H]1CC[C@H]2[C@@H]3CC=C4C[C@@H](O)CC[C@]4(C)[C@H]3CC[C@]12C,inactive,inactive,0.485 µM (active),inactive,inactive,inactive,,,,
Brc1nc2ccccc2s1,inactive,inactive,inactive,inactive,inactive,inactive,,,,
C/C=C/C(=O)N(CC)c1ccccc1C,inactive,54.5 µM (active),54.5 µM (active),inactive and 48.6 µM (active),inactive,inactive,,,,

Structure (SMILES),Potency [1],Potency [2],Potency [3],Potency [4],Potency [5],Potency [6],Potency [7],outcome [8],Potency [9],Potency [10]
CC(=O)O[C@]1(C(C)=O)CC[C@H]2[C@@H]3C=C(C)C4=CC(=O)CC[C@]4(C)[C@H]3CC[C@@]21C,inactive,11.4 µM (active) and 13.7 µM (active),12.7 µM (active) and 17.2 µM (active),15.4 µM (active),inactive,inactive,,,,
C1COCCN1,inactive,inactive,inactive,inactive,inactive,inactive,,,,
CCC/C=C/C=O,inactive,inactive,inactive,inactive,inactive,inactive,inactive,,,inactive
C=C1C[C@H]2[C@@H]3C=C(C)C4=CC(=O)CC[C@]4(C)[C@H]3CC[C@]2(C)[C@@]1(OC(C)=O)C(C)=O,inactive,7.5 µM (active) and 14 µM (active),8.41 µM (active) and 14 µM (active),10.6 µM (active) and 17.6 µM (active),inactive,inactive,1.77 µM (active),inactive,47.3 nM (active) and 27.9 nM (active),inactive
NCCOCCO,inactive,inactive,inactive,inactive,inactive,inactive,,,,
CCc1cccc2c3c([nH]c12)C(CC)(CC(=O)O)OCC3 (stereo not drawn),inactive,inactive,inactive,inactive,inactive,inactive,inactive,inactive,inactive,inactive
CN(Cc1cnc2nc(N)nc(N)c2n1)c1ccc(C(=O)N[C@@H](CCC(=O)O)C(=O)O)cc1,inactive,9.4 nM (active) and 1.7 nM (active),11.9 nM (active) and 1.7 nM (active),13.3 nM (active) and 1.7 nM (active),75.6 nM (active),inactive,,inactive,inactive,inactive
CCCCCCCCCCC(CO)CCCCCCCC (stereo not drawn),inactive,inactive,inactive,inactive,inactive,inactive,,,,
CC(C)[C@@H]1CC[C@@H](C)CC1=O,inactive,inactive,inactive,inactive,inactive,inactive,,,,
CC1(C)O[C@@H]2C[C@H]3[C@@H]4C[C@H](F)C5=CC(=O)C=C[C@]5(C)[C@@]4(F)[C@@H](O)C[C@]3(C)[C@]2(C(=O)CO)O1,inactive,inactive,inactive,inactive,inactive,inactive,,,,
CCCCCCOCCOCCO,inactive,inactive,inactive,inactive,inactive,inactive,,,,
C=CC(=O)OCCCC,inactive,inactive,inactive,inactive,inactive,inactive,,,,
c1ccc2ncccc2c1,inactive,inactive,inactive,inactive,inactive,inactive,,,,
OC[C@H]1O[C@@H]2O[C@H]3[C@H](O)[C@@H](O)[C@@H](O[C@H]4[C@H](O)[C@@H](O)[C@@H](O[C@H]5[C@H](O)[C@@H](O)[C@@H](O[C@H]6[C@H](O)[C@@H](O)[C@@H](O[C@H]7[C@H](O)[C@@H](O)[C@@H](O[C@H]1[C@H](O)[C@H]2O)O[C@@H]7CO)O[C@@H]6CO)O[C@@H]5CO)O[C@@H]4CO)O[C@@H]3CO,inactive,inactive,inactive,inactive,inactive,inactive,,,,
CC(=O)O[C@]1(C(C)=O)CC[C@H]2[C@@H]3C=C(Cl)C4=CC(=O)CC[C@]4(C)[C@H]3CC[C@@]21C,inactive,10.6 µM (active) and 27.3 µM (active),11.9 µM (active),18.8 µM (active),inactive,inactive,,,,
CCCCCCC(C)O (stereo not drawn),inactive,inactive,inactive,inactive,inactive,inactive,,,,
C=C[C@@]1(C)CC(=O)[C@]2(O)[C@@]3(C)[C@@H](O)CCC(C)(C)[C@@H]3[C@H](O)[C@H](OC(C)=O)[C@@]2(C)O1,inactive,26.6 µM (active) and 30.6 µM (active),inactive and 48.6 µM (active),23.7 µM (active) and 24.3 µM (active),,26.6 µM (active) and 38.6 µM (active),,,,
Nc1cc([N+](=O)[O-])ccc1C(=O)O,inactive,,inactive,inactive,inactive,inactive,,,,
CCO[Si](CCCNC(N)=O)(OCC)OCC,inactive,inactive,inactive,inactive,inactive,inactive,,,,
CCCOCCO,inactive,inactive,inactive,inactive,inactive,inactive,,,,
O=C(O)c1ccc(O)cc1,inactive,inactive,inactive,inactive,inactive,inactive,,,,
COc1ccc2nc(N)sc2c1,inactive,,inactive,inactive,inactive,inactive,inactive,inactive,inactive,inactive
C[N+](C)(C)CCO,inactive,inactive,inactive,inactive,inactive,inactive,,,,
CCOC(=O)C(C)Oc1ccc(Oc2cnc3cc(Cl)ccc3n2)cc1 (stereo not drawn),inactive,,inactive and 40.5 µM (active),inactive and 45.5 µM (active),inactive,inactive,,,,
